Experimental data published in PubChem BioAssay (NCATS).
Activity calls are given as the source filed them. Calls come from the whole dose curve; as a rule, active = well fitted curve in the direction sought with a large enough effect; inactive = no such curve, though single readings can be large or run the other way.

Assay: qHTS for small molecule inhibitors of Yes1 kinase: Counter Assay (AID 686950);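 note: no kinase present so only ADP-Glo detection of a fixed ADP amount is tested; luminescence from ADP-Glo reporting ADP in a fixed ATP and ADP mixture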
Details: series mostly up to 76.9 µM
Summary of the method: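 Enzyme-free detection counter-screen: compounds preincubated 20 min in buffer, then 0.08 mM ATP plus 0.02 mM ADP added for 60 min at room temperature; ADP-Glo luminescence. Buffer 50 mM Tris pH 7.5, 10 mM MgCl2, 150 mM NaCl; normalized to ATP+ADP and ATP-only controls.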
With CC(C)OC(=O)C1=CN(C(=O)c2ccc(F)c(F)c2)CC(C)(C)c2c1[nH]c1ccccc21 the outcome was “inactive”.
With Cc1c(CN2CCN(C(=O)C(C)C)CC2)sc2c(N3CCOCC3)nc(-c3cnc(N)nc3)nc12 the outcome was “inactive”.
With O=S(=O)(N=Cc1c(O)ccc2ccccc12)c1cccs1 the outcome was “inactive”.
For COc1cc(Nc2ncc3c(n2)-c2ccc(Cl)cc2C(c2c(F)cccc2OC)=NC3)ccc1C(=O)O, the outcome was “inactive”.
For Cc1cc(-c2nnc3n2CCCCC3)c(C)n1-c1ccc(F)cc1, the outcome was “inactive”.
For Cc1cc([C@@H](C)Nc2ccccc2C(=O)O)c2nc(N3CCOCC3)cc(=O)n2c1, the outcome was “inactive”.
With CC(C)(C)OC(=O)CN(Cc1ccc(Cl)cc1)Cc1ccc([N+](=O)[O-])s1 the outcome was “inactive”.
With CCN(c1ccccc1)c1cc(NC)[n+](C)c(C)n1 the outcome was “inactive”.
With CCC(C)n1ncn(-c2ccc(N3CCN(c4ccc(OC[C@H]5CO[C@](Cn6cncn6)(c6ccc(Cl)cc6Cl)O5)cc4)CC3)cc2)c1=O (stereo partly specified) the outcome was “inactive”.
In the case of COc1ccc(C2=N[C@H](c3ccc(Cl)cc3)[C@H](c3ccc(Cl)cc3)N2C(=O)N2CCNC(=O)C2)c(OC(C)C)c1, the outcome was “inactive”.
In the case of CCCS(=O)(=O)Nc1ccc(F)c(C(=O)c2c[nH]c3ncc(-c4ccc(Cl)cc4)cc23)c1F, the outcome was “inactive”.
With CCOc1ccc(Cc2cc([C@@H]3O[C@H](CO)[C@@H](O)[C@H](O)[C@@H]3O)ccc2Cl)cc1 the outcome was “inactive”.
In the case of CC1(C)SCCN(S(=O)(=O)c2ccc(OCC#CCO)cc2)[C@@H]1C(=O)NO, the outcome was “inactive”.
With COc1ccccc1[C@H](c1cccc2ccccc12)[C@@](C)(C#N)C(=O)N1CCC(c2cccc(C(F)(F)F)c2)CC1 the outcome was “inactive”.
In the case of COc1cccc2cc(-c3nc(C4CCC(C(=O)O)CC4)n4ncnc(N)c34)[nH]c12 (stereo unspecified), the outcome was “inactive”.
For Cc1n[nH]c(C)c1Cc1sc2c(c1C(=O)N1C[C@H](O)CO1)c(=O)n(C)c(=O)n2CC(C)C, the outcome was “inactive”.
With CCCc1nn(C)c2c(=O)[nH]c(-c3cc(S(=O)(=O)N4CCN(C)CC4)ccc3OCC)nc12 the outcome was “inactive”.
In the case of O=C(OCC#CCSc1nnc(-c2ccc3ccccc3c2)o1)c1cc2ccccc2s1, the outcome was “inactive”.
In the case of NC(=O)c1ccc(-c2nc(-c3ccc4c(c3)OCO4)c(-c3ccccn3)[nH]2)cc1, the outcome was “inactive”.
In the case of OCCC#Cc1nc(-c2ccc(F)cc2)c(-c2ccncc2)n1CCCc1ccccc1, the outcome was “inactive”.
With CN(C)C(=O)c1ccc(S(=O)(=O)c2ccc(NC(=O)[C@@](C)(O)C(F)(F)F)c(Cl)c2)cc1 the outcome was “inactive”.
In the case of CCOc1cc(N2CCC(O)CC2)ccc1Nc1ncc2c(n1)N(C)c1ccccc1C(=O)N2C, the outcome was “inactive”.
With COc1cc2nccc(Oc3ccc(NC(=O)NC4CC4)c(Cl)c3)c2cc1C(N)=O the outcome was “inactive”.
In the case of Nc1cccc(S(=O)(=O)N2CCCN(S(=O)(=O)c3ccc4c(c3)OCCO4)CC2)c1, the outcome was “inactive”.
For CNCc1ccc(-c2[nH]c3cc(F)cc4c3c2CCNC4=O)cc1, the outcome was “inactive”.
In the case of NC(=O)c1ccc(I)c([N+](=O)[O-])c1, the outcome was “inactive”.
In the case of Cc1ccc(NC(=O)c2cccc(C(C)(C)C#N)c2)cc1Nc1ccc2ncn(C)c(=O)c2c1, the outcome was “inactive”.
In the case of O=C(Nc1cccnc1)N1CCC(Cc2cccc(Oc3ccc(C(F)(F)F)cn3)c2)CC1, the outcome was “inactive”.
In the case of COc1ccc(-c2oc3cc(OC)ccc3c2C(=O)c2ccc(C#N)cc2)cc1, the outcome was “inactive”.
For OCCn1cc(-c2cnc3nnn(Cc4ccc5ncccc5c4)c3n2)cn1, the outcome was “inactive”.
In the case of O=C(NOC[C@H](O)CO)c1ccc(F)c(F)c1Nc1ccc(I)cc1F, the outcome was “inactive”.
For O=C(O)[C@@H](c1ccc(OCc2ccc3ccccc3n2)cc1)C1CCCC1, the outcome was “inactive”.
With C[C@]12CC[C@H](O)CC1=CC[C@@H]1[C@H]2CC[C@]2(C)C(c3cccnc3)=CC[C@H]12 the outcome was “inactive”.
For CN[C@@H](C)C(=O)N[C@H]1CCCC[C@H]2CC[C@@H](C(=O)N[C@@H](c3ccccc3)c3cn(CCCCc4ccc(CCCCn5cc([C@@H](NC(=O)[C@@H]6CC[C@@H]7CCCC[C@H](NC(=O)[C@H](C)NC)C(=O)N76)c6ccccc6)nn5)cc4)nn3)N2C1=O, the outcome was “inactive”.
With Cc1ccc2c(c1)C(=O)[C@@]1(O)CCN(c3ccccc3)C1=N2 the outcome was “inactive”.
In the case of O=C(c1cc(Cc2n[nH]c(=O)c3ccccc23)ccc1F)N1CCN(C(=O)C2CC2)CC1, the outcome was “inactive”.
